# Assay results as given in the supplement of paper PMC10681739.
# Target: T1, ETS1 (UniProt P14921)
# T1 sequence: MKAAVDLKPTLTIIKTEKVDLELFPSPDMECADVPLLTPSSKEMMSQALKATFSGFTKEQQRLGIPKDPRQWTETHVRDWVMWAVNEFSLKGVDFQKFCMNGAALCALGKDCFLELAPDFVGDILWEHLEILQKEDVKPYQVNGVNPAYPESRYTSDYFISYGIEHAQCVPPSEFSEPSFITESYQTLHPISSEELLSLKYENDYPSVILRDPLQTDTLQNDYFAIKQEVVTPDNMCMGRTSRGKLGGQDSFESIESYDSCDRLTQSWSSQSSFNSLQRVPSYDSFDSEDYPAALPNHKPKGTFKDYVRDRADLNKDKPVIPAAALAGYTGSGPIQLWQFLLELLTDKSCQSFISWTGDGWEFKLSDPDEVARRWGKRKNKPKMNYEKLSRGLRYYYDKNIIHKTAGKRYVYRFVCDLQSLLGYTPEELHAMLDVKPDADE
# Assay: ETS1 binding intensity (PBM fluorescence) in presence of RUNX1, normalised to ETS1-only experiment (arbitrary fluorescence units); higher = stronger binding
# Settings: ETS1 concentration 1 nM; RUNX1 concentration 25 nM
# Description: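 Cooperative genomic-context PBM: 36-bp genomic probes with neighbouring ETS1 and RUNX1 sites, double-stranded on Agilent 4x180k arrays. Full-length recombinant human ETS1 (1 nM) was incubated alone or with RUNX1 (25 nM) and detected with anti-ETS1 antibody plus Alexa488 secondary. Value is the median fluorescence intensity over 4 replicate spots; the ETS1+RUNX1 data were normalised to the ETS1-only data using probes without RUNX1 sites. The 36-bp variable region sits on the array probe with constant linker/primer flanks that are not printed.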
row,Sequence,ETS1 binding intensity
1,CTTGGCGGAAGTGGTGTGGGGGAGGTAGCCCGCAGT,5600
2,CTCAGCGGAAGAGCGGGCCTCTGGGCCGCAGTGACC,430
3,CTGCCTGGCACAGGATGTGGTCATTTGTGCTGAGGA,17900
4,ATTACAGGAAGTATGTCCTCCTCTGCCTAACCACTG,2210
5,AAAGGGCAGACTTCCCTGCCCACATCTCTGCTCCTG,359
6,ACCTGTGTTCTGGCAGGATGTGGTTGACCTCAGCAG,18700
7,AGAACAGCAGGAAATAAATACCCACCTCAGGACTGC,1050
8,AACTAAGTGCAGGGGAAGTTGTGGTTATTTTTTACC,3360
9,TTTTCCGACGGAAGCCTTACTGCCGCAAACGTCACT,503
10,CGTCACTTCCCACGCGACTGCCTGCGGGAAACATGG,704
11,GTAAATAAAGAGGAAGTCCCTATGCGGGGGATGGGG,2060
12,AGCTGAAGGGCAGGATGTGGTTTCAGCATTCGGTGA,16400
13,CAGGCCTGTGATTTCCTCTGAGTGGTTTTCTTGGCC,401
14,CCATTTCCGCGCACGTCTGCAGATGCGGTAGTCGAT,463
15,TCTAGTTCTGGTTTCCGGACCGCATTCGGAACTAGA,1390
16,GCTCGCGTCATCCTGCAGCGCCGACACCACAGACAC,505
17,GGTCTGGAGGATGTTTGCAGCTGCTGTGGGTGGTGG,530
18,CAGCAGAGGCGCGGATGTGGTTAAACGAGTGCCGTC,6770
19,AAAGAACTTCCTGAGGTGCTTGAGGTTAGGCTATGG,498
20,TGATGCAGGAAGGGGTGGAGTCACCACAGGAGGTAG,952

row,Sequence,ETS1 binding intensity
1,AGTACAAAGGGGAAATGTCTCTTGGTGGTTGATAAG,564
2,TCAGGGGAGCGAGCAGGAAGTGGTAAGATTTGATAG,7210
3,GACCAGGAAACGGGGCGTGGCGGCCGCCGTGGTTAC,485
4,TGGCTGGGCAGGAAGGCCTGTGGCTTACGGTTCCTG,651
5,GCTTACGTCACGTCCGGCGCCTGCGGCCCACCCCTC,506
6,GTATCACTTCCTGTTTTCCTCTGTGGCTTACTGCTG,3330
7,CGTACGCGCACTTCCGGTCTTTGTGGCTTGCAGCTC,34400
8,CTCGCCCCATTTCCCGTAAATATCAGCCACAGACCA,464
9,GGAGGCGGAAGTGGAGGTTGTTGTGGCTCCGAGGGC,1950
10,CTGCCGCGACAGACAGGATGTGGCTTCTGCTCTGTC,16900
11,CATCAAAAACAGAGGAAGCCACAGCAAATTGCTGCC,418
12,GAAACCTCACTCTGAGGATGTGGGTTCTGCCTTCTT,1710
13,TCCTCCATGCAGGAAAACCTCTGTGGTCTGGGAGCT,1230
14,CCCAGCCGAGGGAGGAAGCCTGCGGTCACTGCCATC,2740
15,CGGGCGAGCGCAGGATGCGGTTGTCGAACGCGCGGC,1050
16,GCTCCGCTTCCGGGAGGCGGGGCTTCTGCGGGTTCC,2520
17,GGGCAGCAGCAGACCGGAAACCACAGCCGACTAAGA,29500
18,CACCCATAGCACCCCGGAAACCACCTCCACCACCTG,2240
19,GGCGGAACTTGTGCGTACGCTGGAAAACCGCTGGGG,545
20,CAGATTCCCGGAAAGGGGGACATGTAGCCGCAAAAG,1990
